Calb FLC = affects C. albicans growth with fluconazole; C. albicans CaCi-2 (fluconazole-resistant clinical isolate) + fluconazole, Alamar Blue growth, 48 h; growth inhibition, % (concentration not given with the values); 0.57% of 300,000 active; AID 1979;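 active means growth inhibition above about 58% in most replicates, limit read from the data, passing the limit was not always enough; inconclusive means exactly half the replicates above a set limit; inactive means most replicates below a set limit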;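 further: all wells also contain fluconazole at 8 µg/ml as a sub-toxic cotreatment; 0% = median of DMSO wells and 100% = median of geldanamycin control wells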
Mdm2 MdmX PPI = disrupts the human Mdm2-MdmX interaction. O15151+Q00987. SaOS-2 split-luciferase Mdm2/MdmX complementation, luminescence. inhibition, % at 8 µM. 3% of 330,000 active. AID 485346;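 active means inhibition of at least 50% at 8 µM in the primary screen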
Beta cell apopt = blocks beta cell apoptosis; INS-1E cytokine-induced death, ATP luminescence, 48 h; percent of positive-control rescue, neutral wells zero; protection from apoptosis, % (no concentration beside the values); 0.8% of 300,000 active;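 active means Every replicate reaches about 75%, or at least half do and their mean reaches it too, limit read from the data; inconclusive means At least half of replicates reach the limit but their mean does not; inactive means Under half of replicates reach the limit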;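 further: 0% = cytokine-treated negative control wells and 100% = positive control rescue; higher means more ATP so stronger rescue from cytokine killing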
CSC inhib = cancer stem cell inhibition; cancer stem cell-like cells viability, luminescence; AID 2717; inhibition, % at 7.5 µM; 1.1% of 300,000 active; in the data active means inhibition above about 75%; inconclusive means no clear call, values can overlap the other calls; tested in HMLE shEcad cells
MPTP block = inhibitors of mitochondrial permeability transition pore. isolated mouse mitochondria, Ca2+ swelling absorbance, 30 min. inhibition, % at 10 µM. 1.4% of 360,000 active;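 active means inhibition of 50% or more, scaled per plate between neutral and stimulator controls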;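 further: 0% = DMSO wells given calcium and 100% = 1 mM EGTA wells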
Mdm2 MdmX conf = human Mdm2/MdmX binding inhibition, confirmed; shares compounds with Mdm2 MdmX PPI; luminescent assay; inhibition, % at 8 µM; 55% of 10,000 active; in the data active means inhibition above about 40%
FLuc counter = counter-screen for Mdm2/MdmX inhibitors: full-length luciferase. shares compounds with Mdm2 MdmX PPI. SaOS-2 full-length luciferase counterscreen, luminescence. inhibition, % at 8 µM. 77% of 6,200 active. AID 504607;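 active means mean inhibition at 8 µM reaching about 37%, which flags the compound as non-specific, limit read from the data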;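 further: p53-null SaOS-2 cells with luciferase driven by a doxycycline-inducible promoter; compound on cells about two nights before reading with doxycycline added after day one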
Active calls of the source: *; ? = inconclusive; · = no result given. A selection: hits, their analogues and other compounds. The true share with any hit is near 4.8%.

SMILES	Calb FLC	Mdm2 MdmX PPI	Beta cell apopt	CSC inhib	MPTP block	Mdm2 MdmX conf	FLuc counter
O=C(CCS(=O)(=O)c1ccccc1)Nc1ccccn1	23.5	22.7	-13.0	·	-2.5	·	·
COc1ccc(Nc2cc(=O)n(C3CCCCC3)c(=O)[nH]2)c(OC)c1	0.1	9.0	-4.7	-8.3	-5.2	·	·
CC(=O)/C(=C/N(C)C)C(=O)Nc1ccc(Cl)cc1Cl	29.4	4.5	1.0	0.6	-0.7	·	·
OC(CNCC1CCCO1)Cn1c2ccc(Cl)cc2c2cc(Cl)ccc21 (configuration not stated)	69.0	96.3*	·	110.9*	3.0	43.7*	20.4
CC1(C(=O)NS(=O)(=O)c2ccccc2Cl)CCN1C(=O)CC1CCCC1 (configuration not stated)	·	·	·	·	-0.8	·	·
C/C(=N\NC1=NCCN1)c1ccc(N)c([N+](=O)[O-])c1	4.9	-2.0	-0.8	-2.5	-1.5	·	·
CN(C)c1ccc(/C=C2/SC(=O)N(CCN=C3NS(=O)(=O)c4ccccc43)C2=O)cc1	-3.3	60.5*	4.3	0.8	6.8	20.9	·
CCN(CC)CCCNC(=O)c1cc2c(-c3cccc(OC)c3)nn(C)c2s1	-1.8	23.1	2.0	30.6	-0.9	·	·
COc1ccc(OCc2cccc(C(=O)Nn3cc([N+](=O)[O-])cn3)c2)cc1	?	78.5*	9.0	42.0	17.7	71.5*	3.9
O=C(Cc1n[nH]c(=O)c2ccccc12)OCC(=O)c1ccc2c(c1)OCCO2	0.3	55.3*	12.7	64.1	1.8	68.0*	93.7*
CCS(=O)(=O)N1Cc2cc(C(=O)NCC3CC3)nc(-c3cccc(-c4cccnc4)c3)c2[C@@H]1CCO	·	·	·	·	0.3	·	·
Cc1cc(C)cc(C(O)c2ncc(-c3cccc(F)c3)[nH]2)c1 (configuration not stated)	·	·	·	·	-0.3	·	·
[O-][n+]1cccc2c(Br)cc(Br)c(O)c21	109.1*	50.6*	6.9	8.0	1.9	24.6	·
CCCOc1ccccc1C1CC(=O)Nc2cc3c(cc21)OCCO3 (configuration not stated)	-1.3	52.4*	26.0	30.7	5.6	49.5*	61.4*
CCOc1ccc(NCc2cc3c(C(C)(C)C)nn(-c4ccccc4)c3[nH]c2=O)cc1	-12.5	95.8*	-16.3	21.0	3.8	23.1	90.7*
COc1ccc(CCNc2cc(C)nc3c(-c4ccccc4)cnn23)cc1OC	1.9	68.1*	·	·	-1.3	31.6	·
COc1ccc(CNC(=O)c2c(C)oc3c2C(=O)c2ccccc2C3=O)cc1	-14.7	81.1*	109.3*	99.5*	1.9	84.0*	54.4*
CCOC(=O)c1ccc(N=c2sc(C(=O)OC)cc(=O)n2-c2ccc(C(=O)OCC)cc2)cc1	-3.9	82.9*	23.8	68.9	1.9	-6.5	·
N#CCC(=O)N/N=C/c1cn(Cc2ccc(Cl)c(Cl)c2)c2ccccc12	-5.0	73.0*	·	10.4	5.4	47.4*	53.4*
O=C(NC(=S)Nc1cccc(Cl)c1N1CCOCC1)c1cccs1	-1.3	25.9	-4.7	-4.2	0.3	·	·
OC(c1ccccc1)c1nc(/C=C/c2ccccc2)cs1 (configuration not stated)	·	·	·	·	-0.4	·	·
Oc1c(N=NC(=S)Nc2ccccc2F)c2ccccc2n1Cc1ccc(Cl)cc1	7.1	53.5*	38.4	27.2	1.7	46.0*	68.5*
O=C(NCc1cccnc1)c1ccc(NS(=O)(=O)c2ccccc2)cc1	-4.9	10.2	-2.8	-0.9	-1.6	·	·
Cc1ccc(C(=O)C[n+]2ccc(Cc3ccccc3)cc2)cc1	6.7	51.6*	60.5	1.4	4.0	43.6*	63.4*
C=CC[C@@H](CC(=O)N(CCO)Cc1ccccc1)C(=O)N[C@H](COC(=O)[C@@H](CC=C)Cc1ccc(F)cc1)Cc1c[nH]c2ccccc12	·	88.3*	-4.2	22.3	1.2	5.8	·
SMILES	Calb FLC	Mdm2 MdmX PPI	Beta cell apopt	CSC inhib	MPTP block	Mdm2 MdmX conf	FLuc counter
Cc1cccc(C(=O)OCC(=O)NCc2ccc(Cl)cc2)c1	·	·	·	·	0.8	·	·
COC(=O)C[C@H]1CC[C@H](NC(=O)Nc2ccccc2OC)[C@@H](CO)O1	·	·	·	·	-1.0	·	·
Cc1cc(C)cc(Nc2cc(=O)n(C3CCCCC3)c(=O)[nH]2)c1	-13.2	51.3*	-1.1	47.1	31.5	14.6	·
CCCSc1nnc(Sc2nnnn2-c2ccccc2)s1	17.7	65.9*	·	52.8	-0.5	63.5*	56.0*
COc1ccc(OCc2cccc(C(=O)Nc3cc(C)on3)c2)cc1	?	50.0	6.4	6.0	2.7	37.1	·
Cc1c(Cc2ccc3c(c2)OCO3)sc(NC(=O)c2ccc3ccccc3c2)c1C(N)=O	8.9	80.5*	27.3	29.7	1.3	-11.3	·
O=C(c1cc2ccccc2o1)N1CCN(c2ccccn2)CC1	45.8	-3.9	-8.2	-5.0	-0.3	·	·
COc1ccc(-c2oc3ccccc3c(=O)c2OC(C)=O)cc1	44.9	73.5*	3.2	27.3	2.7	82.7*	50.9*
O=C1NC[C@@H](CCCCN2C[C@H](Cc3ccccc3)N(Cc3ccccc3)C(=O)C2=O)N(Cc2ccccc2)C1=O	·	·	·	·	-2.0	·	·
Cc1sc2ncnc(N3CCC(C(=O)Nc4ccccc4C(C)(C)C)CC3)c2c1C	-1.8	50.7*	2.7	-4.6	0.9	59.5*	27.8
COc1ccc(N2CC(O)(c3ccc(OC(F)F)cc3)[N+]3=C2CCCC3)cc1 (configuration not stated)	-6.2	-3.9	-1.8	22.6	1.1	·	·
CCOc1cccc(/C=N/NC(=S)Nc2ccccc2[N+](=O)[O-])c1O	-20.2	84.6*	69.9	40.1	10.9	83.3*	48.8*
Cc1cccc(OCCCC(=O)NNC(=O)c2ccncc2)c1	·	27.1	·	·	0.1	·	·
CCc1ccc(NC(=O)C(CC)Sc2nc3cc4c(cc3c(=O)n2Cc2ccco2)OCO4)cc1 (configuration not stated)	-4.7	81.0*	66.9	?	5.1	8.7	·
CC(C)N=C(NS(=O)(=O)c1ccccc1)C(Cl)(Cl)Cl	-35.8	83.5*	13.8	-2.0	2.0	59.9*	73.7*
Cc1ccc2nsnc2c1NC(=O)CCc1ccccc1	-26.1	-10.1	6.1	0.0	3.1	·	·
O=C(NCCc1ccccc1)c1nccc2ccccc12	-10.6	-31.9	0.9	-2.7	-1.0	·	·
CCNC(=S)N/N=C/c1c(C)nn(-c2cccc(Cl)c2)c1Cl	3.3	13.3	0.1	-5.2	-0.2	·	·
Cc1csc(SCC(=O)Nc2nc3ccccc3s2)n1	-16.9	5.0	4.1	0.6	-7.0	·	·
CCOC(=O)c1c(-c2ccccc2)oc2ccc(OCC(O)CNCCN(C)C)cc12 (configuration not stated)	-23.7	95.0*	19.3	54.6	-2.8	47.6*	35.1
CC(=O)OCCN(C)c1cc(SC(C)C)c2nonc2c1[N+](=O)[O-]	-1.9	15.0	-2.9	-15.6	1.1	·	·

Assay outcomes from PubChem BioAssay.
